Source: paper PMC7862700, “An all-to-all approach to the identification of sequence-specific readers for epigenetic DNA modifications on cytosine”

Key:
Test in all cases: DAPPL (digital affinity profiling via proximity ligation, sequencing); 10 mM Tris-HCl pH 7.5, 50 mM NaCl, 1 mM DTT, 4% glycerol, room temperature, 30 min; GST-TFs on glutathione beads, 16-mer random dsDNA library, 0.1% formaldehyde crosslink after washing; high values mean tight binding
FEV = molecular target: T1, FEV (Homo sapiens, UniProt Q99581 1-238); conditions: protein: recombinant; tags: N-terminal GST; dsDNA, one strand shown
T1 sequence: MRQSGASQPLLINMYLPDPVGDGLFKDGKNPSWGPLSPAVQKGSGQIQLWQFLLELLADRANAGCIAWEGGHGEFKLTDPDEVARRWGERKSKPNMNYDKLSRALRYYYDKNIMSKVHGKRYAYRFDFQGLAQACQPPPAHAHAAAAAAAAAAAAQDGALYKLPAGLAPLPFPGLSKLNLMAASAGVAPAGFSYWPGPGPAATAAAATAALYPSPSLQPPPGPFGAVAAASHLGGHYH
In short: (§1)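 The binding signal reported is, for every hexamer, its read frequency for a factor over its read frequency for the tag-only sample. Reads came from pools of yeast-expressed, GST-fused human transcription factors on glutathione beads, barcoded with DNA and mixed with that sample, which were incubated with 200 nmole of a random double-stranded 16-mer DNA library in Tris/NaCl/DTT/glycerol buffer at room temperature for 30 min. After washing, the pools were crosslinked with 0.1% formaldehyde, proximity-ligated with BsaI/T4 ligase for 1 h at 37 °C, PCR-amplified and sequenced on an Illumina NextSeq500.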

ETV5 = ETV5 (Homo sapiens, UniProt P41161 1-510); conditions: protein: recombinant; tags: N-terminal GST; dsDNA, one strand shown
Sequence of ETV5 (P41161 whole entry): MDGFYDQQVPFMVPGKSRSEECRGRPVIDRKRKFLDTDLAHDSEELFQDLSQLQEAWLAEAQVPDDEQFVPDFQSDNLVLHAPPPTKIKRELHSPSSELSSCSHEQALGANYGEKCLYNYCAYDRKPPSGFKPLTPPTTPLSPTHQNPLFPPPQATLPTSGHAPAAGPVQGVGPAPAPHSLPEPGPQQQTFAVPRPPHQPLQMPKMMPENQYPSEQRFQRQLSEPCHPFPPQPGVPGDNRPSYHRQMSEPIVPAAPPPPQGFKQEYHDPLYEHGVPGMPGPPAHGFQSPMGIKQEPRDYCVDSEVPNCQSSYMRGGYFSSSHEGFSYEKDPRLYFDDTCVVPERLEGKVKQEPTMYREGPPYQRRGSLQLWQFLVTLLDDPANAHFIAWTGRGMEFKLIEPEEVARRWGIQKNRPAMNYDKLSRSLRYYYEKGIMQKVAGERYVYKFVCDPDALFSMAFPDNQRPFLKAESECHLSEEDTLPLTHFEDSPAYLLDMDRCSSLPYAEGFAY
In short: as §1

HSF1 = HSF1 (Homo sapiens, UniProt Q00613 1-529); conditions: protein: recombinant; tags: N-terminal GST; chain copies: 3; dsDNA, one strand shown
Sequence of HSF1 (Q00613 whole entry): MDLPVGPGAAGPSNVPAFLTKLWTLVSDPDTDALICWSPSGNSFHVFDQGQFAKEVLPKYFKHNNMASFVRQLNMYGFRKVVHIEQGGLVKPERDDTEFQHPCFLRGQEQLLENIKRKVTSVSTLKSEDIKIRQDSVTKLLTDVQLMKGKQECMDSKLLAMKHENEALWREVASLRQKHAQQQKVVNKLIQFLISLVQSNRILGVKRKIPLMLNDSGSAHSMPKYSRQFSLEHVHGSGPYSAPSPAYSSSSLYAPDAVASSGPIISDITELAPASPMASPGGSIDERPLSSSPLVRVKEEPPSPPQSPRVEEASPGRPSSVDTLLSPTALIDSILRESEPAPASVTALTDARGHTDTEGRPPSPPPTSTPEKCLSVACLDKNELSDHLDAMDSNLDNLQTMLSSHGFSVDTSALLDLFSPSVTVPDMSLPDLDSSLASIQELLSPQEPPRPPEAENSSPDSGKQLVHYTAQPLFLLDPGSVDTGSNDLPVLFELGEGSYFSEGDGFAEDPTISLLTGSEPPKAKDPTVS
In short: as §1

SPIC = molecular target: T2, SPIC (Homo sapiens, UniProt Q8N5J4 1-248); conditions: protein: recombinant; tags: N-terminal GST; dsDNA, one strand shown
T2 sequence: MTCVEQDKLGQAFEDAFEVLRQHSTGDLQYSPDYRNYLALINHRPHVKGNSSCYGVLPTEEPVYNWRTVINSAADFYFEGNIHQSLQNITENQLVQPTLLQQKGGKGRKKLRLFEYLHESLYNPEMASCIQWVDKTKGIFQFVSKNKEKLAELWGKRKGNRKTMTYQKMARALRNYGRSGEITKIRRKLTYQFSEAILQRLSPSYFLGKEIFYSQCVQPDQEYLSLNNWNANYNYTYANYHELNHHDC
In short: as §1

ELF4 = ELF4 (Homo sapiens, UniProt Q99607 1-663); conditions: protein: recombinant; tags: N-terminal GST; dsDNA, one strand shown
Sequence of ELF4 (Q99607 whole entry): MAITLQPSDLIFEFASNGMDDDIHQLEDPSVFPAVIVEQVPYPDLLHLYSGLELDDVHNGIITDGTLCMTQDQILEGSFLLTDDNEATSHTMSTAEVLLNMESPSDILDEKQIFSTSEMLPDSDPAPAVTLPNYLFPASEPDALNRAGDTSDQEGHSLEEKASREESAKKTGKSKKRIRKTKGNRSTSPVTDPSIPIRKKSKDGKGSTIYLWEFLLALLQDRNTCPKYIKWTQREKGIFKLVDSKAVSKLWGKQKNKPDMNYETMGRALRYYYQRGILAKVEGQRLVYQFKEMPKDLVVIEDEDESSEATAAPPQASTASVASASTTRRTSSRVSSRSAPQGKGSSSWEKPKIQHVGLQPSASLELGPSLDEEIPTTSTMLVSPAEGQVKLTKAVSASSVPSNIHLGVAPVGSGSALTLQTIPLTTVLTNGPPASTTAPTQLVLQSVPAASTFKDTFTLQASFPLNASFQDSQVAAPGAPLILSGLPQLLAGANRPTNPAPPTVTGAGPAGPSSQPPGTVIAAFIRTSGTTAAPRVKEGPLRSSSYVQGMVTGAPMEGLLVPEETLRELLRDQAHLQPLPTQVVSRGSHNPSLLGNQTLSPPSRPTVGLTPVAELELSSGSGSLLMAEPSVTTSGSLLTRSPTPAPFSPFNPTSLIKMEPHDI
In short: as §1

ELK4 = molecular target: T3, ELK4 (Homo sapiens, UniProt P28324-2 1-405); conditions: protein: recombinant; tags: N-terminal GST; dsDNA, one strand shown
T3 sequence: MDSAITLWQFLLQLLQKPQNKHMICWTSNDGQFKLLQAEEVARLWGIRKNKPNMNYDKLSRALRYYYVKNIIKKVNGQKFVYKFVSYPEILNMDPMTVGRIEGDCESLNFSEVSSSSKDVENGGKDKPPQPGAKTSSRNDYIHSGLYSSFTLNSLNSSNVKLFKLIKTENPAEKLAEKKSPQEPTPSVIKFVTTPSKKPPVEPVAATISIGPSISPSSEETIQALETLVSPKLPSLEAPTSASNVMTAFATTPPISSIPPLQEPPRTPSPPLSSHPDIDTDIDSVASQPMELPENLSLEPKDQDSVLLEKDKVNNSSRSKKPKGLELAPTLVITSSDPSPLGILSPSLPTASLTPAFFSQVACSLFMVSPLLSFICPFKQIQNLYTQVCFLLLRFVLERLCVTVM
In short: as §1

ETV2 = molecular target: T4, ETV2 (Homo sapiens, UniProt O00321 1-342); conditions: protein: recombinant; tags: N-terminal GST; dsDNA, one strand shown
T4 sequence: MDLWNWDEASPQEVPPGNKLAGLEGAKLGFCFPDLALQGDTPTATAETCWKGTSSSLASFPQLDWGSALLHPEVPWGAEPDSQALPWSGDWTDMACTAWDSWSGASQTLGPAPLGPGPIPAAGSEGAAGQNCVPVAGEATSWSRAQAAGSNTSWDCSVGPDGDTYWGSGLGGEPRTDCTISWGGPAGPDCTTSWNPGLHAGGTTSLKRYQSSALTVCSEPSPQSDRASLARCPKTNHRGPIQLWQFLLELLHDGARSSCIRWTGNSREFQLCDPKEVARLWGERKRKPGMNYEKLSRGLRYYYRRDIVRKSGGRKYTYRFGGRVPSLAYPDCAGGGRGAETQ
In short: as §1

CRX = CRX (Homo sapiens, UniProt O43186 1-299); conditions: protein: recombinant; tags: N-terminal GST; dsDNA, one strand shown
Sequence of CRX (O43186 whole entry): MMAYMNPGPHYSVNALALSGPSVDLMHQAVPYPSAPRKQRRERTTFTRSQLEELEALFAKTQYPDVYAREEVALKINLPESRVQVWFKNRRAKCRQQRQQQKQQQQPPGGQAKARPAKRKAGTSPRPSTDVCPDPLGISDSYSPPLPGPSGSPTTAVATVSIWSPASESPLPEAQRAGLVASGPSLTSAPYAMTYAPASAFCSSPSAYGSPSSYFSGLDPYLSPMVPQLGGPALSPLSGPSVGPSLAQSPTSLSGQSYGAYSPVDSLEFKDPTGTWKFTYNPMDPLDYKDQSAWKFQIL
In short: as §1

ETV1 = ETV1 (Homo sapiens, UniProt P50549 1-477); conditions: protein: recombinant; tags: N-terminal GST; dsDNA, one strand shown
Sequence of ETV1 (P50549 whole entry): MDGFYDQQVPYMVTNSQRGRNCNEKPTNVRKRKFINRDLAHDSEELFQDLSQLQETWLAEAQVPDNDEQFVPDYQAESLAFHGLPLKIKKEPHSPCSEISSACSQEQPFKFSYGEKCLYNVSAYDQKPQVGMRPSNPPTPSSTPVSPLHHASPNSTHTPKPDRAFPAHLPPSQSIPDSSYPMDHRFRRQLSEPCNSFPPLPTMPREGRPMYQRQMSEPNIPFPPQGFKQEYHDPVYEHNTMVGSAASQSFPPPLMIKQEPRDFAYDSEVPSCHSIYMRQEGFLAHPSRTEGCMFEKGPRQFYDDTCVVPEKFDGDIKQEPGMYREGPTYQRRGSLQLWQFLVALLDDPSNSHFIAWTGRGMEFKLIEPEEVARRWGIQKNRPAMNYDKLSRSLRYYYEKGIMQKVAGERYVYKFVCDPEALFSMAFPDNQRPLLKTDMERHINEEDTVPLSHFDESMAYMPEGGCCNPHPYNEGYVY
In short: as §1

ERF = molecular target: T5, ERF (Homo sapiens, UniProt P50548 1-548); conditions: protein: recombinant; tags: N-terminal GST; dsDNA, one strand shown
T5 sequence: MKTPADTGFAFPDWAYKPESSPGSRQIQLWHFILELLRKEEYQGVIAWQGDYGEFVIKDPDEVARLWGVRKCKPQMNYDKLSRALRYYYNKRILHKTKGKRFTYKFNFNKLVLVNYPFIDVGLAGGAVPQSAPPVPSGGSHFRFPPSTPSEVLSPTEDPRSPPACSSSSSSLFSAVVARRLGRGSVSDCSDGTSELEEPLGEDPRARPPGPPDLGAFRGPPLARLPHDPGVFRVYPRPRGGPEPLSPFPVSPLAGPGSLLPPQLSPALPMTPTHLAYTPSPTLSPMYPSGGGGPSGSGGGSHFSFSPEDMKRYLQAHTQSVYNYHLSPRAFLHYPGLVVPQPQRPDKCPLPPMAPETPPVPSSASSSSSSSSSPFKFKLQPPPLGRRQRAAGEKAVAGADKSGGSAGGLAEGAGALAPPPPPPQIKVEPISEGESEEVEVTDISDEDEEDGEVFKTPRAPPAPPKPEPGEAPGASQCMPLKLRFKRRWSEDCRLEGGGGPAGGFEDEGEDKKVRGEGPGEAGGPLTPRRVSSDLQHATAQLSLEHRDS
In short: as §1

ETS2 = molecular target: T6, ETS2 (Homo sapiens, UniProt P15036 1-469); conditions: protein: recombinant; tags: N-terminal GST; dsDNA, one strand shown
T6 sequence: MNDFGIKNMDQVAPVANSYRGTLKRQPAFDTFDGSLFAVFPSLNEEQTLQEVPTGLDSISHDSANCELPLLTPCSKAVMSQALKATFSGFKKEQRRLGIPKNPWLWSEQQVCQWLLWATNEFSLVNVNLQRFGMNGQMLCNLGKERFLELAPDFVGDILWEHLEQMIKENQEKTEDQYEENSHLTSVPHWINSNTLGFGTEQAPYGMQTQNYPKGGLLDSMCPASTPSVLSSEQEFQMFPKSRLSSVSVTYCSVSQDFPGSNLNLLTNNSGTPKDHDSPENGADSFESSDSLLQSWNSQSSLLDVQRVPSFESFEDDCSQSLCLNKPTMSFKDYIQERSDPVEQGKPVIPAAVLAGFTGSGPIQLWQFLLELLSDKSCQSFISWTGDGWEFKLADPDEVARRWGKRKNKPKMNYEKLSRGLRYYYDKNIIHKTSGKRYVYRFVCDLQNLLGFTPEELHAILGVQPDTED
In short: as §1

ETV7 = molecular target: T7, ETV7 (Homo sapiens, UniProt Q9Y603 1-341); conditions: protein: recombinant; tags: N-terminal GST; dsDNA, one strand shown
T7 sequence: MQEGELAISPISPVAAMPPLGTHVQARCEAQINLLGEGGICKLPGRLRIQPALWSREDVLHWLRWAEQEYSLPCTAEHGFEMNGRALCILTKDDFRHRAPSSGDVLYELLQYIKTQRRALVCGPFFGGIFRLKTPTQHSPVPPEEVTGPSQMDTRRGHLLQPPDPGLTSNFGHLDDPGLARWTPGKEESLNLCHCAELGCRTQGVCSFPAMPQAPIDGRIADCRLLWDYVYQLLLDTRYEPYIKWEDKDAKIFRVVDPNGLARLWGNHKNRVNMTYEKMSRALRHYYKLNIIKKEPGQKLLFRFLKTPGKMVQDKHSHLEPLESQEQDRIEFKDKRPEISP
In short: as §1

ELF5 = molecular target: T8, ELF5 (Homo sapiens, UniProt Q9UKW6-2 1-255); conditions: protein: recombinant; tags: N-terminal GST; dsDNA, one strand shown
T8 sequence: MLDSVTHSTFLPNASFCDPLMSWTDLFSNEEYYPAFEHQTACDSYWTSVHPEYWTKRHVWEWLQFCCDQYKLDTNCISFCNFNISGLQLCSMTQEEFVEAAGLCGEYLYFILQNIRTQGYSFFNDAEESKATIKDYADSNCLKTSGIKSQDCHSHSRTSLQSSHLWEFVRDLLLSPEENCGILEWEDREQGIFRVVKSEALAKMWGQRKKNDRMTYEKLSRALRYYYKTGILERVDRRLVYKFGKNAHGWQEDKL
In short: as §1

ELF3 = molecular target: T9, ELF3 (Homo sapiens, UniProt P78545 1-371); conditions: protein: recombinant; tags: N-terminal GST; dsDNA, one strand shown
T9 sequence: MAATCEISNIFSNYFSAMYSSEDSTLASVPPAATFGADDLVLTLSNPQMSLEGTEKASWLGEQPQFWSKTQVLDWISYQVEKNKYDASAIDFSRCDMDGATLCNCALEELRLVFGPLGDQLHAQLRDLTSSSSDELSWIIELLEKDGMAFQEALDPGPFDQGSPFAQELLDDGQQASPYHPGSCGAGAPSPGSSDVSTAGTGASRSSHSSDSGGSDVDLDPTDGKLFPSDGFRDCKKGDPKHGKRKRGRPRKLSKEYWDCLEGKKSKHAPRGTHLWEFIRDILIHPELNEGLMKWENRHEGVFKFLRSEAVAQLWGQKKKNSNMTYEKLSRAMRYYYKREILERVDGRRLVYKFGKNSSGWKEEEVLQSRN
In short: as §1

ETV3L = molecular target: T10, ETV3L (Homo sapiens, UniProt Q6ZN32 1-361); conditions: protein: recombinant; tags: N-terminal GST; dsDNA, one strand shown
T10 sequence: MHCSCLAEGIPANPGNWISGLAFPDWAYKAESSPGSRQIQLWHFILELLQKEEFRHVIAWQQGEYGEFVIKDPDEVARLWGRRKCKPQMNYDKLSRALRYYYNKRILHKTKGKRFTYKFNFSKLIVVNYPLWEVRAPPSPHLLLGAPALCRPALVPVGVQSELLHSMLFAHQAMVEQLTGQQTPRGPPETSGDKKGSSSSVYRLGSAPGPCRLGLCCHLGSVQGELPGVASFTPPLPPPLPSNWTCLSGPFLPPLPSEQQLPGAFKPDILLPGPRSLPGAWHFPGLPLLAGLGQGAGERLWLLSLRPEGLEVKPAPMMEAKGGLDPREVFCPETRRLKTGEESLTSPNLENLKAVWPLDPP
In short: as §1

SPDEF = molecular target: T11, SPDEF (Homo sapiens, UniProt O95238 1-335); conditions: protein: recombinant; tags: N-terminal GST; dsDNA, one strand shown
T11 sequence: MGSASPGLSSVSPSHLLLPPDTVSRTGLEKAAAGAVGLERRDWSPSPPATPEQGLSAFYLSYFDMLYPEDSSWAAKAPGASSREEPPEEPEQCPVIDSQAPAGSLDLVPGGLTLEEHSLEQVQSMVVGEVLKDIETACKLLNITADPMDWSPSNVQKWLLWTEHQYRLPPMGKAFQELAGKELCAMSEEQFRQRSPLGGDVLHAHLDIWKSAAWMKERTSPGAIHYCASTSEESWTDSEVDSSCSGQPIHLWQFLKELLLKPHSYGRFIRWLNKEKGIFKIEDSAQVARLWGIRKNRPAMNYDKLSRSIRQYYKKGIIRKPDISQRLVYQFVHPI
In short: as §1

ETV3 = molecular target: T12, ETV3 (Homo sapiens, UniProt P41162-2 1-143); conditions: protein: recombinant; tags: N-terminal GST; dsDNA, one strand shown
T12 sequence: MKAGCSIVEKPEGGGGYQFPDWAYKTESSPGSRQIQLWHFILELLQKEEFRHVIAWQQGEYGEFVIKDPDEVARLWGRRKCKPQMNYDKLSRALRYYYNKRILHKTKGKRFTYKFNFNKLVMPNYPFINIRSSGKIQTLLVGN
In short: as §1

ETV6 = ETV6 (Homo sapiens, UniProt P41212 1-452); conditions: protein: recombinant; tags: N-terminal GST; dsDNA, one strand shown
Sequence of ETV6 (P41212 whole entry): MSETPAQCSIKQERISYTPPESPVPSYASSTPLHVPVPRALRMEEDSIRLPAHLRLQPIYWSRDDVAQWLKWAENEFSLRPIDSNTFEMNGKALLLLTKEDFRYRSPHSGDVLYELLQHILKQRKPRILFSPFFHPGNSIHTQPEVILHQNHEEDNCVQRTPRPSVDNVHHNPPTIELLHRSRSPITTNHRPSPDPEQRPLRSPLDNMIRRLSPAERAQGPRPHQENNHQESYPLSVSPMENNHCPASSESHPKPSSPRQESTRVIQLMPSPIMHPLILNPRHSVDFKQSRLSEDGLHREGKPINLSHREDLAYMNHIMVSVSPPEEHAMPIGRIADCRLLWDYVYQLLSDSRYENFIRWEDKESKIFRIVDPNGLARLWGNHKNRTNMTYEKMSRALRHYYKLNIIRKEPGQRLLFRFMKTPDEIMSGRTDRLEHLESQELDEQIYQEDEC
In short: as §1

Row | Sequence | binding signal (FEV) | binding signal (ETV5) | binding signal (HSF1) | binding signal (SPIC) | binding signal (ELF4) | binding signal (ELK4) | binding signal (ETV2) | binding signal (CRX) | binding signal (ETV1) | binding signal (ERF) | binding signal (ETS2) | binding signal (ETV7) | binding signal (ELF5) | binding signal (ELF3) | binding signal (ETV3L) | binding signal (SPDEF) | binding signal (ETV3) | binding signal (ETV6)
1 | GTCTAA | 1.03 fold enrichment (6-mer frequency, TF over GST control) | 1.01 fold enrichment (6-mer frequency, TF over GST control) | 1.03 fold enrichment (6-mer frequency, TF over GST control) | 1.11 fold enrichment (6-mer frequency, TF over GST control) | 1.13 fold enrichment (6-mer frequency, TF over GST control) | 1.14 fold enrichment (6-mer frequency, TF over GST control) | 1.06 fold enrichment (6-mer frequency, TF over GST control) | 1.33 fold enrichment (6-mer frequency, TF over GST control) | 1.11 fold enrichment (6-mer frequency, TF over GST control) | 1.12 fold enrichment (6-mer frequency, TF over GST control) | 1.04 fold enrichment (6-mer frequency, TF over GST control) | 1.05 fold enrichment (6-mer frequency, TF over GST control) | 1.03 fold enrichment (6-mer frequency, TF over GST control) |  |  |  |  | 
2 | ACTAAG | 1.02 fold enrichment (6-mer frequency, TF over GST control) | 1.04 fold enrichment (6-mer frequency, TF over GST control) | 1.32 fold enrichment (6-mer frequency, TF over GST control) | 1.19 fold enrichment (6-mer frequency, TF over GST control) | 1.1 fold enrichment (6-mer frequency, TF over GST control) | 1.02 fold enrichment (6-mer frequency, TF over GST control) |  | 1.76 fold enrichment (6-mer frequency, TF over GST control) | 1.15 fold enrichment (6-mer frequency, TF over GST control) | 1.04 fold enrichment (6-mer frequency, TF over GST control) | 1.11 fold enrichment (6-mer frequency, TF over GST control) | 1.14 fold enrichment (6-mer frequency, TF over GST control) | 1.12 fold enrichment (6-mer frequency, TF over GST control) | 1.11 fold enrichment (6-mer frequency, TF over GST control) | 1.12 fold enrichment (6-mer frequency, TF over GST control) | 1.16 fold enrichment (6-mer frequency, TF over GST control) | 1.09 fold enrichment (6-mer frequency, TF over GST control) | 1.2 fold enrichment (6-mer frequency, TF over GST control)
